The nature of assay [1]: qHTS assay for small molecule agonists of the p53 signaling pathway (AID 651631; calls by dose curve; note: nearly all actives have a fitted effect of over 15% in size; note: potency is the fitted concentration of half-maximal effect). The method in brief: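 HCT-116 cells carrying a beta-lactamase reporter under p53 response elements were dosed with compound for 16 h at 37 °C. LiveBLAzer B/G FRET substrate was then added for 2 h at room temperature, and fluorescence intensity was read to detect pathway agonism.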
A short description of assay [2]: qHTS assay for small molecules that induce genotoxicity in human embryonic kidney cells expressing luciferase-tagged ATAD5 (AID 651632). Note: nearly all actives have a fitted effect of over 15% in size. Note: potency is the fitted concentration of half-maximal effect. The method in brief:
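Luminescence read-out: after 16 hr compound exposure at 37C, ATAD5-luciferase HEK293T cells received Amplite, 30 min RT, then CCD imaging. A rise in signal marks genotoxic stress.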

Assay [3] is described as follows: qHTS assay for small molecule agonists of the p53 signaling pathway - cell viability (AID 651633; calls by dose curve;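 note: p53RE-bla HCT reporter cells with a stable beta-lactamase p53 reporter; series mostly up to about 83 µM; nearly all actives have a fitted effect of over 30% in size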). The method in brief: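 p53RE-bla cells, seeded at 4,000 per well and rested 5 h at 37 C/5% CO2, received compounds in DMSO for 16 h at 37 C. CellTiter-Glo was then added, and luminescence was read after 30 min at room temperature to gauge cytotoxicity.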
Assay [4] is described as follows: qHTS assay for small molecules that induce genotoxicity in human embryonic kidney cells expressing luciferase-tagged ATAD5 - cell viability (AID 651634; calls by dose curve; note: nearly all actives have a fitted effect of over 25% in size). The method in brief:
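HEK293T ATAD5-luc cells, 2,000/well; compound 15.5 hr, 37C/5% CO2; CellTiter-Fluor 30 min, 37C; fluorescence read.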
A general note: Quantitative high-throughput screening tests each substance at several concentrations.

Assay [5] is described as follows: qHTS assay for small molecule disruptors of the mitochondrial membrane potential - cell viability (AID 720634; calls by dose curve;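 note: human HepG2 liver cancer cells; series mostly up to about 83 µM; nearly all actives have a fitted effect of over 20% in size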). An outline of the steps:
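Luminescence from CellTiter-Glo (ATP content) gave viability in HepG2 cells, read in the same wells as the MMP dye assay after 1 hr compound exposure at 37 C.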

Assay [6] is described as follows: qHTS assay for small molecule disruptors of the mitochondrial membrane potential (AID 720635). Note: potency is the fitted concentration of half-maximal effect. The method in brief:
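HepG2 cells (2,000/well) attached overnight at 37C, then took compound for 1 hr at 37C, 5% CO2. Mito-MPS dye was added for 30 min; fluorescence was read at 490/535 nm (monomers) and 540/590 nm (aggregates).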

Assay [7] is described as follows: qHTS assay to test for compound auto fluorescence at 590 nm (red) in HepG2 cells (AID 720674). An outline of the steps:
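Rose Bengal sodium served as the red fluorophore standard. HepG2 monolayers (overnight attachment, MEM with 10% FBS) were exposed to test compounds for 1 hr at 37 C and read at Ex 540/Em 590 nm.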

Assay [8] in a line: qHTS assay to test for compound auto fluorescence at 535 nm (green) in HepG2 cells (AID 720675).
Assay [9] in a line: qHTS assay to test for compound auto fluorescence at 460 nm (blue) in HEK293 cells (AID 720678). An outline of the steps: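 Blue-channel (Ex/Em 405/460 nm) intensity measured in HEK293 cultures after overnight compound exposure at 37C; signal expressed relative to triamterene. Cells plated 2,000 per well in 10% dialyzed FBS medium and allowed 4-5 hr to attach.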
Assay [10] is described as follows: qHTS assay to test for compound auto fluorescence at 590 nm (red) in HEK293 cells (AID 720679). An outline of the steps:
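Red-channel autofluorescence (Ex/Em 540/590 nm; Rose Bengal sodium reference) was measured after overnight 37C, 5% CO2 exposure of attached HEK293 cells, 2,000 per well in medium with 10% dialyzed FBS.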

The structures appear in SMILES notation. “And” between values parts separate entries of the source, which are not always exact repeats. Identical values can stand only once. Records with an inconclusive call do not appear. Where a structure was tested more than once in an assay, its records may differ in their call. The source made the active and inactive calls. Unless noted, calls come from the whole dose curve; as a rule, active = well fitted curve in the direction sought with a large enough effect in the repeat runs; inconclusive = weak or mixed curves; inactive = no such curve, though single readings can be large; an effect the other way counts as inactive or inconclusive.

On to `C=C(C)C(=O)OCCC[Si](OC)(OC)OC`, for which the Potency entry in [1], in [2], in assay [3], in assay [4], in assay [5] and in [9] was “inactive” in each case. The Potency in [6] is 76.1 µM (active) and inactive. The molecule was called inactive in assay [7], in assay [8] and in assay [10].
`CCCCNC(N)=O`: the Potency entry in assay [1], in [2], in assay [3], in assay [4], in assay [5] and in assay [6] was “inactive” throughout. Also, in assay [9], the Potency result is “inactive”. Besides, the molecule was classed as inactive in assay [7], in assay [8] and in assay [10].
On to `O=S(=O)(O)CCS`, for which the Potency result in assay [1], in assay [2], in assay [3], in [4], in assay [5] and in assay [6] was “inactive” throughout. Besides, in [9], the Potency entry is “inactive”. In addition, the molecule was called inactive in [7], in assay [8] and in [10].
`O=c1c(-c2ccc(O)cc2)coc2cc(O)ccc12`: the Potency result in assay [1], in assay [3], in [4] and in assay [9] was “inactive” throughout. In addition, the Potency was 30.3 µM (active) in assay [2] and 19.1 µM (active) in assay [6]. Further, the molecule was classed as inactive in [7], in assay [8] and in [10].
Consider `C=C(C)C(=O)OCCCCCCCCCCCC`, for which the Potency entry in assay [1], in [2], in assay [3], in assay [4], in [5] and in assay [9] was “inactive” in each case. For the same molecule, the molecule was classed as inactive in assay [7], in assay [8] and in assay [10].
For the molecule `COC(=O)Nc1nc2ccc(Sc3ccccc3)cc2[nH]1`, the Potency in assay [1] was 114 nM (active) and 68.6 nM (active); in assay [2] it was 4.03 µM (active) and 12.2 µM (active); in assay [6], 4.33 µM (active). The Potency entry in assay [3], in assay [4], in assay [5] and in assay [9] was “inactive” throughout. The molecule was classed as inactive in assay [7], in assay [8] and in [10].
For `C/C=C(C)/C=C/C=C(C)C`, the Potency result in assay [1], in assay [2], in assay [3], in assay [4], in assay [5] and in assay [9] was “inactive” in each case. For the same molecule, the call in [7] and in [8] was inactive.
For `CC[Si](OC(C)=O)(OC(C)=O)OC(C)=O`, the Potency result in assay [1], in [2], in assay [3], in assay [4], in assay [5] and in assay [6] was “inactive” throughout. Further, the Potency entry in assay [9] was “inactive”. Besides, the call in [7], in assay [8] and in assay [10] was inactive.
Take `Clc1ccc(Cl)c(Cl)c1Cl`: the Potency result in [1], in assay [2], in assay [3], in [4] and in assay [9] was “inactive” in each case. The molecule was called inactive in assay [7] and in [8].
Take `C=C(C#N)C(=O)OCC`: the Potency entry in [1], in assay [2], in assay [3], in [4], in assay [5] and in assay [9] was “inactive” throughout. In addition, the result in [7], in assay [8] and in assay [10] was inactive.
`C=C1C2CCC(C2)C1(C)C` (stereo not given): the Potency entry in assay [1], in assay [2], in [3], in assay [4], in assay [5] and in [6] was “inactive” each time. Besides, the Potency result in assay [9] is “inactive”. The result in assay [7], in assay [8] and in assay [10] was inactive.
Turning to `COCC(C)O` (stereo not given), the Potency entry in [1], in assay [2], in [3], in assay [4], in [5] and in assay [9] was “inactive” each time. Moreover, the molecule was called inactive in assay [7], in assay [8] and in [10].
In the case of `NC(=O)/N=N/C(N)=O`, the Potency entry in assay [1], in [2], in assay [3], in assay [4], in [5] and in [9] was “inactive” in each case. The outcome in assay [7], in [8] and in assay [10] was inactive.
For `CC(C)(C)C1CCC(O)CC1` (stereo not given), the Potency entry in assay [1], in assay [2], in assay [3], in assay [4], in assay [5] and in assay [6] was “inactive” each time. For the same molecule, the Potency result in assay [9] is “inactive”. The molecule was called inactive in [7], in assay [8] and in [10].
For the molecule `CC1(C)O[C@@H]2C[C@H]3[C@@H]4C[C@H](F)C5=CC(=O)CC[C@]5(C)[C@H]4[C@@H](O)C[C@]3(C)[C@]2(C(=O)CO)O1`, the Potency entry in assay [1], in [2], in assay [3], in [4], in assay [5] and in assay [6] was “inactive” throughout. In addition, the Potency result in assay [9] is “inactive”. Also, the call in assay [7], in assay [8] and in assay [10] was inactive.
Turning to `COC(=O)c1ccc(C(=O)OC)cc1`, the Potency entry in assay [1], in [2], in assay [3], in assay [4], in [5] and in [6] was “inactive” throughout. Besides, the Potency entry in [9] was “inactive”. Also, the result in assay [7], in assay [8] and in assay [10] was inactive.

The record behind these values is PubChem BioAssay (Tox21).
